The source made the active and inactive calls. Unless noted, no rule for the calls is given here.
Legend:
[1] = A549 cell viability effects, profiling panel, calcein-AM fluorescence, 48 h, basal (AID 1162); settings: higher = more signal; also: test concentration not given here
[2] = adipocyte viability effects, profiling panel, cell-based, 3T3-L1 adipocytes, calcein-AM fluorescence, 48 h, basal (AID 1163); settings: 3T3-L1 adipocytes viability, higher = more signal; also: test concentration not given here
[3] = HepG2 cell viability effects, profiling panel, calcein-AM fluorescence, 48 h, basal (AID 1164); settings: higher = more signal; also: test concentration not given here
[4] = MM1S cell viability effects, profiling panel, calcein-AM fluorescence, 48 h, basal (AID 1165); settings: higher = more signal;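 also: viability of MM1S multiple myeloma cells under basal unstimulated conditions; test concentration not given here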
[5] = basal RPMI8226 viability, no added stimulus, profiling panel, cell-based, calcein-AM fluorescence, 48 h, PK04 Diversity Set (AID 1166); settings: RPMI8226 myeloma viability, higher = more signal;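 also: cells grown under basal conditions without added stimulus; test concentration not given here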
[6] = basal HepG2 mitochondrial membrane potential changes, profiling panel, cell-based, JC-1 fluorescence, 24 h, 100 nL compound (AID 1167); settings: higher = more signal; also: test concentration not given here
[7] = basal 3T3-L1 adipocyte mitochondrial potential changes, profiling panel, cell-based, JC-1 fluorescence, 3T3-L1 adipocytes, 24 h, 100 nL compound (AID 1168); settings: JC-1 mitochondrial fluorescence, higher = more signal, called active from +8 up or from −8 down; also: test concentration not given here
[8] = basal RPMI8226 mitochondrial membrane potential changes, profiling panel, cell-based, JC-1 fluorescence, 24 h, 100 nL compound (AID 1169); settings: RPMI8226 myeloma, JC-1 mitochondrial potential fluorescence, higher = more signal; also: test concentration not given here
[9] = basal MM1S mitochondrial membrane potential changes, profiling panel, cell-based, JC-1 fluorescence, 24 h, 100 nL compound (AID 1170); settings: higher = more signal; also: test concentration not given here
[10] = A549 lung cancer cell viability effects, profiling panel, resazurin fluorescence, 24 h, PK04 Diversity Set (AID 1171); settings: higher = more signal, called active from +8 up or from −8 down; also: test concentration not given here
[11] = HepG2 liver cancer cell viability effects, profiling panel, resazurin fluorescence, 24 h, PK04 Diversity Set (AID 1172); settings: higher = more signal; also: test concentration not given here
[12] = basal S. cerevisiae growth modulation, no modifier, primary screen, OD600, strain BY4716, 24 h, basal condition (AID 1173); settings: OD600, 24 h, higher = more signal, called active from +8 up or from −8 down
[13] = MM1S myeloma cell viability, profiling panel, resazurin fluorescence, basal, 24 h, PK04 Diversity Set (AID 1174); settings: higher = more signal, called active from +8 up or from −8 down;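 also: MM1S multiple myeloma cell line; test concentration not given here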
[14] = target: Dihydroorotate dehydrogenase (quinone), mitochondrial (Plasmodium falciparum (isolate 3D7)) (UniProt Q08210); test: PfDHODH enzyme inhibitors, primary screen, biochemical, C-terminal His tag, absorbance 600 nm (AID 1175); settings: DCIP absorbance 600 nm, higher = more signal, called active from +8 up or from −8 down;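 also: recombinant parasite enzyme with a five histidine tag at its C terminus; test concentration not given here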
[15] = P. aeruginosa biofilm formation inhibitors, primary screen, strain PAO1, LB-PBS medium, absorbance 600 nm (AID 1176); also: test concentration not given here; settings: P. aeruginosa PAO1 growth/biofilm, A600, 12 h; higher = more signal
[16] = S. cerevisiae RM11-1a growth modifiers, primary screen, strain RM11-1a, OD600, basal, 24 h (AID 1177); settings: OD600, 24 h, higher = more signal, called active from +8 up or from −8 down;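 also: cultures grown under basal conditions with no added stressor; test concentration not given here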
[17] = E. coli acrAB mutant growth effects, primary screen, E. coli filamentation inducers, strain DRC39, OD650, 24 h (AID 1178); settings: higher = more signal, called active from +8 up or from −8 down;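 also: growth measured as culture turbidity by optical density at 650 nm; test concentration not given here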
[18] = E. coli acrAB mutant growth effects, primary screen, E. coli filamentation inducers, strain DRC39, OD650, 48 h (AID 1179);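 also: screen aims at cell division blockers that make cells filament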; settings: E. coli DRC39 delta-acrAB growth, higher = more signal, called active from +8 up or from −8 down
[19] = RPMI8226 myeloma cell viability, profiling panel, resazurin fluorescence, basal, 24 h, PK04 Diversity Set (AID 1180); settings: higher = more signal;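 also: RPMI8826 multiple myeloma cell line at 5000 cells per well; test concentration not given here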
[20] = target: E3 ubiquitin-protein ligase XIAP (Homo sapiens) (UniProt P98170); test: XIAP binders, primary screen, biophysical, small-molecule microarray, fluorescence 635 nm (AID 1181); settings: small-molecule microarray binding, higher = more signal;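 also: score merges 667 nm emission and signal to noise over triplicate slides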
Sequence of E3 ubiquitin-protein ligase XIAP (Homo sapiens) (P98170 whole entry, looked up): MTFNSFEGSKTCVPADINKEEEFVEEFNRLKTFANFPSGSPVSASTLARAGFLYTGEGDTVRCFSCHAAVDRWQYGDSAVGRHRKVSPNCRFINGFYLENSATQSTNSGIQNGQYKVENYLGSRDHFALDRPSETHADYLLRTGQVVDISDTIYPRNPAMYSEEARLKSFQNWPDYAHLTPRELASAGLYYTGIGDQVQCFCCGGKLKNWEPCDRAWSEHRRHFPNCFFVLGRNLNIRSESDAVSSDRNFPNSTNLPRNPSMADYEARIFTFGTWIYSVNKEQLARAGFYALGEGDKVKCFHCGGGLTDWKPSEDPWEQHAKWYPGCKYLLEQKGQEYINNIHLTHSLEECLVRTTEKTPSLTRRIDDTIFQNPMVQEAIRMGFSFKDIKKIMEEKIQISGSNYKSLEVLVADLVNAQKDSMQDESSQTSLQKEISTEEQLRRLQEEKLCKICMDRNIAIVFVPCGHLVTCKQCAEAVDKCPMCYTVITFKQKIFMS

Sequence of Dihydroorotate dehydrogenase (quinone), mitochondrial (Plasmodium falciparum (isolate 3D7)) (Q08210 whole entry, looked up): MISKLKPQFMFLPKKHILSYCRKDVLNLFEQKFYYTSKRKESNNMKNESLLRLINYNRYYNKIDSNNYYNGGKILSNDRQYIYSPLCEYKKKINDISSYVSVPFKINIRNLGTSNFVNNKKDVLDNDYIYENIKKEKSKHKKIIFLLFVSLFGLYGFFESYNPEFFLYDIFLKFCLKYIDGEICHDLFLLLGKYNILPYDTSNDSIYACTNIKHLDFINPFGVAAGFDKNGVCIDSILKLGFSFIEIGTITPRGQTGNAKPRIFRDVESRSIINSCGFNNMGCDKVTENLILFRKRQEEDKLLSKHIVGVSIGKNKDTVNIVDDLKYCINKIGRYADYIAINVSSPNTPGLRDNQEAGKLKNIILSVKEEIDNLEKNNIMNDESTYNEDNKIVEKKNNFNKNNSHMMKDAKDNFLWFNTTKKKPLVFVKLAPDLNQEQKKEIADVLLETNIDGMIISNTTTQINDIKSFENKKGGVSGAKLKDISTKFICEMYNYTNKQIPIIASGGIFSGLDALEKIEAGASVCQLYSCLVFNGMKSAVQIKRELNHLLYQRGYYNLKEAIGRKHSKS

SMILES	z-score [1]	z-score [2]	z-score [3]	z-score [4]	z-score [5]	z-score [6]	z-score [7]	z-score [8]	z-score [9]	z-score [10]	z-score [11]	z-score [12]	z-score [13]	composite z-score [14]	z-score [15]	z-score [16]	z-score [17]	z-score [18]	z-score [19]	composite z-score [20]
C=CCC(OC(C)=O)[C@@H]1[C@@H](N(Cc2cc3ccccc3o2)C(=O)c2ccc(C)cc2)c2cc(OCCCO)ccc2N1C(=O)c1ccc(-c2ccccc2)cc1 (stereo not given in full)	2.54	1.34	1.8	0.217	1.46	2.87	-0.314 (inactive)	0.614	-0.763	0.875 (inactive)	0.419	-2.68 (inactive)	-0.0884 (inactive)	-3 (inactive)	0.444 (inactive)	-3.8 (inactive)	1.15 (inactive)	1.35 (inactive)	1.07	2.75
CC1CC/C=C\[C@H]2OC34C=CCN(Cn5nnc6ccccc65)C(=O)[C@H]3N(CCCO)C(=O)[C@@H]4C2C(=O)O1 (stereo not given in full)	-0.677	1.5	-0.501	0.159	-0.894	-0.0699	-0.382 (inactive)	0.0216	0.638	0.356 (inactive)	-0.0236	1.06 (inactive)	0.502 (inactive)	0.317 (inactive)	-0.221 (inactive)	0.801 (inactive)	0.0706 (inactive)	-0.0371 (inactive)	0.623	0.244
C=C(CCCC)C(=O)CC[C@H](OC(=O)c1ccccc1-c1ccccc1C(=O)O)c1ccc(CO)o1	0.0743	0.418	-0.862	-0.0307	0.334	-0.373	-0.727 (inactive)	-0.658	0.063	1.09 (inactive)	0.985	0.671 (inactive)	0.319 (inactive)	-0.72 (inactive)	0.497 (inactive)	0.996 (inactive)	-0.154 (inactive)	0.16 (inactive)	0.64	-0.154
C=CCN1C(=O)[C@]2(Cc3ccccc31)N=C(c1ccc(OCCCO)cc1)O[C@@H]2c1ccccc1	-0.686	-0.201	-0.377	-0.9	-3.41	-0.844	1.83 (inactive)	-1.11	-0.672	-2.13 (inactive)	-1.05	-2.22 (inactive)	-1.48 (inactive)	-0.699 (inactive)	0.134 (inactive)	0.821 (inactive)	-1.3 (inactive)	-0.802 (inactive)	-1.33	-0.0062
Cc1ccc(N2C(=O)c3ccccc3[C@@H](C(=O)NC(C)C)[C@@H]2c2ccc(CO)cc2)nc1	-0.749	-0.0953	-0.617	0.385	-0.526	0.199	-0.286 (inactive)	0.918	-0.67	2.16 (inactive)	1.48	-1.69 (inactive)	1.09 (inactive)	-0.309 (inactive)	0.69 (inactive)	-0.434 (inactive)	0.282 (inactive)	0.375 (inactive)	1.17	0.147
CCCC[C@H]1OB(O)C[C@H]2C1=C(COc1ccccc1)C[C@H]1C(=O)N(Cc3ccccc3)C(=O)[C@H]12	0.358	0.488	-0.429	-1.09	-1.08	0.989	0.241 (inactive)	-0.163	-0.446	0.574 (inactive)	0.552	-1.91 (inactive)	0.804 (inactive)	-1.25 (inactive)	-0.802 (inactive)	-0.0955 (inactive)	0.875 (inactive)	-0.281 (inactive)	0.421	0.0617
CO[C@H]1O[C@H](CO)[C@@H](OC(=O)Nc2ccc3c(c2)OCO3)[C@H](OC(=O)Nc2ccc3c(c2)OCO3)[C@H]1OC(=O)Nc1ccc2c(c1)OCO2	-0.689	-0.121	-1.09	-1.57	-0.566	0.328	0.374 (inactive)	0.0119	0.961	0.38 (inactive)	-0.159	1.66 (inactive)	-0.798 (inactive)	-0.145 (inactive)	2.5 (inactive)	2.54 (inactive)	1.73 (inactive)	-0.273 (inactive)	-0.511	0.463
CCCCN1CC=CC23O[C@@H]4/C=C\CCCOC(=O)C4[C@H]2C(=O)N(C(C)CO)[C@@H]3C1=O (stereo not given in full)	-0.455	-0.455	-0.564	0.35	1.4	0.698	0.0147 (inactive)	-0.546	-1.11	-0.249 (inactive)	-0.901	-0.138 (inactive)	0.196 (inactive)	-0.415 (inactive)	-0.857 (inactive)	0.429 (inactive)	0.742 (inactive)	0.738 (inactive)	0.442	-0.157
COCCOC(=O)N1C(=O)[C@@]2(c3cc(C#CCCO)ccc31)[C@H](C(=O)NC[C@H](O)c1ccccc1)[C@H]1C(=O)O[C@H](c3ccccc3)[C@H](c3ccccc3)N1[C@@H]2c1ccc(OCCO)cc1	-0.339	1.22	-0.981	-0.97	-0.304	-1.25	0.623 (inactive)	-0.8	-0.904	1.21 (inactive)	0.76	0.757 (inactive)	0.857 (inactive)	-0.689 (inactive)	1.75 (inactive)	1.21 (inactive)	0.696 (inactive)	-0.567 (inactive)	1.43	0.275
